Values joined by “and” are separate entries in the source; they are usually repeats but may differ in a detail not shown here. Equal entries are not always repeated. Active and inactive are the calls of the source. A call without a number means that no potency is given here. Unless noted, calls follow the shape of the dose curve; as a rule, active = well fitted curve in the direction sought with a large enough effect in the repeat runs; inconclusive = weak or mixed curves; inactive = no such curve, though single readings can be large; an effect the other way counts as inactive or inconclusive.
Columns and labels:
[1] = qHTS assay to identify small molecule antagonists of the glucocorticoid receptor (GR) signaling pathway - cell viability counter screen (AID 720693); also: nearly all actives have a fitted effect of over 55% in size; also: potency is read from the fitted curve at half-maximal effect
[2] = qHTS assay for identifying genotoxic compounds that show differential cytotoxicity against isogenic chicken DT40 cell lines with known DNA damage response pathways - wild type cell line (AID 743012); also: nearly all actives have a fitted effect of over 60% in size; also: potency is read from the fitted curve at half-maximal effect
Method in brief: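 Viability by ATP luminescence (CellTiter-Glo, 30 min RT) after 40 h compound treatment at 37 C/5% CO2, using 300 parental DNA repair-proficient DT40 cells per well.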

[3] = qHTS assay for identifying genotoxic compounds that show differential cytotoxicity against isogenic chicken DT40 cell lines with known DNA damage response pathways - Rev3 mutant cell line (AID 743014); also: nearly all actives have a fitted effect of over 55% in size; also: potency is read from the fitted curve at half-maximal effect
[4] = qHTS assay for identifying genotoxic compounds that show differential cytotoxicity against isogenic chicken DT40 cell lines with known DNA damage response pathways - Rad54/Ku70 mutant cell line (AID 743015); also: nearly all actives have a fitted effect of over 60% in size; also: potency is read from the fitted curve at half-maximal effect
[5] = biological target: Androgen receptor (Homo sapiens) (UniProt P10275); assay: qHTS assay to identify small molecule agonists of the androgen receptor (AR) signaling pathway using the MDA cell line (AID 743040; also: nearly all actives have a fitted effect of over 20% in size)
Method in brief: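 Agonist activity is measured as luciferase luminescence in human MDA-kb2 cells whose MMTV reporter responds to both AR and GR. Compounds in DMSO incubate 16 h at 37C, 0% CO2, and ONE-Glo is read after 30 min.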

[6] = biological target: Androgen receptor (Homo sapiens) (UniProt P10275); assay: qHTS assay to identify small molecule antagonists of the androgen receptor (AR) signaling pathway using the MDA cell line (AID 743042; also: potency is read from the fitted curve at half-maximal effect; nearly all actives have a fitted effect of over 55% in size)
Method in brief: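 MDA-kb2 cells (human breast carcinoma, stably carrying an MMTV-luciferase reporter responsive to AR and GR) were plated at 3,000 cells/well and preincubated 5 hr at 37C, then given compound plus R1881 agonist for 16 h. ONE-Glo luminescence was read.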

[7] = qHTS assay to identify small molecule antagonists of the thyroid receptor (TR) signaling pathway - cell viability counter screen (AID 743064); also: nearly all actives have a fitted effect of over 50% in size; also: potency is read from the fitted curve at half-maximal effect
Method in brief: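 In rat pituitary GH3.TRE-Luc reporter cells co-exposed to compound and 1 nM T3 for 23.5 h, cytotoxicity was assessed with CellTiter-Fluor in the same wells, read by fluorescence.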

[8] = biological target: Estrogen receptor (Homo sapiens) (UniProt P03372); assay: qHTS assay to identify small molecule antagonists of the estrogen receptor alpha (ER-alpha) signaling pathway (AID 743069; active = well fitted curve in the direction sought with a large enough effect in the signal ratio in the repeat runs, not every such curve was filed as active; inconclusive = weak or mixed curves, or effect the other way; inactive = no such curve, though single readings can be large or run the other way; the % refers to the signal ratio; also: potency is read from the fitted curve at half-maximal effect)
Method in brief: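 Screening used a UAS-driven beta-lactamase reporter integrated into HEK293 cells expressing ER-alpha, stimulated with 17beta-estradiol alongside test compounds over 18 hr at 37C; signal came from LiveBLAzer B/G FRET fluorescence.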

[9] = biological target: Estrogen receptor (Homo sapiens) (UniProt P03372); assay: qHTS assay to identify small molecule agonists of the estrogen receptor alpha (ER-alpha) signaling pathway (AID 743075; calls by dose curve)
[10] = qHTS assay to identify small molecule antagonists of the estrogen receptor alpha (ER-alpha) signaling pathway using the BG1 cell line (AID 743080; calls by dose curve;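 also: BG1 cells stimulated with 17beta-estradiol alongside compound; nearly all actives have a fitted effect of over 25% in size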); conditions: BG1Luc4E2 ERE-luciferase antagonist mode, luminescence; activity change, negative = inhibition: at 70.3 µM (top of the series)
Method in brief: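 BG1-Luc-4E2 cells (endogenous full-length ER-alpha, 4xERE luciferase) hormone-starved 5 days in charcoal-stripped FBS, plated 4,000/well for 24 h, then compound plus 17beta-estradiol for 21.5 h at 37 C; ONE-Glo luminescence read.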

Aromatase (Homo sapiens) = Aromatase (Homo sapiens) (UniProt P11511); assay: qHTS assay to identify aromatase inhibitors (AID 743083); also: nearly all actives have a fitted effect of over 55% in size; also: potency is read from the fitted curve at half-maximal effect
[11] = qHTS assay to identify aromatase inhibitors - cell viability counter screen (AID 743084); also: potency is read from the fitted curve at half-maximal effect
[12] = qHTS assay to identify small molecule antagonists of the androgen receptor (AR) signaling pathway - cell viability counter screen (AID 743033; also: nearly all actives have a fitted effect of over 45% in size)
[13] = qHTS assay to identify small molecule antagonists of the androgen receptor (AR) signaling pathway using the MDA cell line - cell viability counter screen (AID 743041; also: nearly all actives have a fitted effect of over 45% in size; also: potency is read from the fitted curve at half-maximal effect)
Method in brief: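 qHTS viability read-out; MDA-kb2 AR-luc; R1881-stimulated; 16 h exposure at 37C, 0% CO2; CellTiter-Fluor, 30 min; fluorescence intensity.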

[14] = system: thyroid hormone receptor (rat, GH3 cells); assay: qHTS assay to identify small molecule agonists of the thyroid receptor (TR) signaling pathway (AID 743066; calls by dose curve)
[15] = qHTS assay to identify small molecule antagonists of the estrogen receptor alpha (ER-alpha) signaling pathway - cell viability counter screen (AID 743074; calls by dose curve; also: nearly all actives have a fitted effect of over 45% in size)
[16] = biological target: Estrogen receptor (Homo sapiens) (UniProt P03372); assay: qHTS assay to identify small molecule agonists of the estrogen receptor alpha (ER-alpha) signaling pathway using the BG1 cell line (AID 743079); conditions: BG1Luc4E2 cells, ERE-luciferase agonist, 22 h; activation: at 70.3 µM (top of the series); also: nearly all actives have a fitted effect of over 20% in size; also: potency is read from the fitted curve at half-maximal effect
[17] = qHTS assay to identify small molecule antagonists of the estrogen receptor alpha (ER-alpha) signaling pathway using the BG1 cell line - cell viability counter screen (AID 743081);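 also: compound given together with 17beta-estradiol as the ER stimulus; nearly all actives have a fitted effect of over 45% in size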; also: potency is read from the fitted curve at half-maximal effect
[18] = qHTS assay to identify small molecule antagonists of the thyroid receptor (TR) signaling pathway (AID 743065); also: nearly all actives have a fitted effect of over 55% in size; also: potency is read from the fitted curve at half-maximal effect
Method in brief: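 GH3.TRE-Luc rat pituitary cells carrying two TR response elements driving luciferase were plated for 4 h, given compound plus 1 nM T3 (final), and incubated 23.5 h at 37 C. ONE-Glo luminescence measured reporter inhibition; CellTiter-Fluor fluorescence tracked cytotoxicity.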

Estrogen receptor (Homo sapiens), sequence (P03372 whole entry, looked up): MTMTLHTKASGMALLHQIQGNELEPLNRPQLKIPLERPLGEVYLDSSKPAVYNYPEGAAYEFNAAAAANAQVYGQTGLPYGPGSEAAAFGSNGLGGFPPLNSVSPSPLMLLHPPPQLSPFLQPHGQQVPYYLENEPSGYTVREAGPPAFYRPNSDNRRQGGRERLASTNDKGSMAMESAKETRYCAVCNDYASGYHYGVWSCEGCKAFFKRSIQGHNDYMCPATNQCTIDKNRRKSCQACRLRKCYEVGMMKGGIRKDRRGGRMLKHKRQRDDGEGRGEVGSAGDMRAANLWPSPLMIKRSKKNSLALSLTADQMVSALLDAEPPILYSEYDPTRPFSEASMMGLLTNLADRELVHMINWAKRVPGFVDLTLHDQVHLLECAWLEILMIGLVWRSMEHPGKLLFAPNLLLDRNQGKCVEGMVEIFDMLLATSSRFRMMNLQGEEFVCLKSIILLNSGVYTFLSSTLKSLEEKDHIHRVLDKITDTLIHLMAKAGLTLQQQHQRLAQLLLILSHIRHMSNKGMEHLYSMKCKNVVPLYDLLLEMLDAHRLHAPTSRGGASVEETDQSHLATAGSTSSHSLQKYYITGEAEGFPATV
Androgen receptor (Homo sapiens), sequence (P10275 whole entry, looked up): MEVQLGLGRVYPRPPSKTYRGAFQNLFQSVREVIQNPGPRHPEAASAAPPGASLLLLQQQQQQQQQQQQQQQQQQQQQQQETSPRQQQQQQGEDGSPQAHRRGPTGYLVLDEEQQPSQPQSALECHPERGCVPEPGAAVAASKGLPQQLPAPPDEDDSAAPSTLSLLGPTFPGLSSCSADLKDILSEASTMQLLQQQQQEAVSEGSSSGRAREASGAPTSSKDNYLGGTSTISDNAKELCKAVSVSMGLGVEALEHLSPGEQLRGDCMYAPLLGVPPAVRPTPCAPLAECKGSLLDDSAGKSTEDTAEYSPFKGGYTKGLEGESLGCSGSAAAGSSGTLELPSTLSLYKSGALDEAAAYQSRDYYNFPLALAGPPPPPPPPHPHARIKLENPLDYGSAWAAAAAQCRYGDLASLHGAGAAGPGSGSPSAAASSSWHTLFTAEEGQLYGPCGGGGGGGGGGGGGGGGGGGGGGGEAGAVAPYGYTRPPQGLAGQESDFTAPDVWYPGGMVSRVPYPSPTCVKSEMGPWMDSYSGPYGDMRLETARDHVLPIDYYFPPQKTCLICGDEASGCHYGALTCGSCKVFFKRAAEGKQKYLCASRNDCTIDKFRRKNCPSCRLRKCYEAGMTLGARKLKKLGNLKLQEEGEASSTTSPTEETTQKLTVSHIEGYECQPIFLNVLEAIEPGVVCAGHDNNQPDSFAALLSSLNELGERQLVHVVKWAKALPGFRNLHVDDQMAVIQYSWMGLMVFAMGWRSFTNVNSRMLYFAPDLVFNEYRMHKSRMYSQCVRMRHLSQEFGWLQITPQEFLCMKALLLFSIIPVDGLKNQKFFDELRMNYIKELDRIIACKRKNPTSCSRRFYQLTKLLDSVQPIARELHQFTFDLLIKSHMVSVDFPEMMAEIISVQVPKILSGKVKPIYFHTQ
Aromatase (Homo sapiens), sequence (P11511 whole entry, looked up): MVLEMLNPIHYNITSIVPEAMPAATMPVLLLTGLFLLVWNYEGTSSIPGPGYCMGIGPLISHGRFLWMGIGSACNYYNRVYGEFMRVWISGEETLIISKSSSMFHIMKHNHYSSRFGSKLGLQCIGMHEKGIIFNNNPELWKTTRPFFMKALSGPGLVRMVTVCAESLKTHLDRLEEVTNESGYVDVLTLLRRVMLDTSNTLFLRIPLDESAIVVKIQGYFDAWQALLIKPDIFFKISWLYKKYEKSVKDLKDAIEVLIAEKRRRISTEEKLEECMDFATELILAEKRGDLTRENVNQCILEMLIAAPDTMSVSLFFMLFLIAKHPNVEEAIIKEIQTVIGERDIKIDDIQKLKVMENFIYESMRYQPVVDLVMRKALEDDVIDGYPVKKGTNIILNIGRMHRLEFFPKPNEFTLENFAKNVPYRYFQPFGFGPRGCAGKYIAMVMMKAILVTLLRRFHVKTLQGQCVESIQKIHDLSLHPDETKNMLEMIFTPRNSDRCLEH

Structure (SMILES)	Potency [1]	Potency [2]	Potency [3]	Potency [4]	Potency [5]	Potency [6]	Potency [7]	Potency [8]	Potency [9]	Potency [10]	Potency (Aromatase (Homo sapiens))	Potency [11]	Potency [12]	Potency [13]	Potency [14]	Potency [15]	Potency [16]	Potency [17]	Potency [18]
COc1cc(C=C2CCC/C(=C\c3ccc(O)c(OC)c3)C2=O)ccc1O	23.9 µM (active)	8.41 µM (active)	11.9 µM (active)	9.44 µM (active)	inactive	21.1 µM (active)	7.5 µM (active)	15.1 µM [inconclusive] (active)	inactive	inactive	21.1 µM (active)	21.1 µM (active)							
CCCCCCCC/C=C/CCCOC(C)=O	inactive	inactive		inactive			inactive	inactive	inactive	inactive	inactive	inactive	inactive	inactive	inactive	inactive	inactive	inactive	
CCc1ccc(O)c(C(C)(C)C)c1	inactive	43.3 µM (active)	30.6 µM (active)	30.6 µM (active)			54.5 µM (active)	inactive		inactive	68.6 µM (active)				inactive	inactive	27.3 µM (active)	inactive	61.1 µM (active)
CCCCN(CCCC)CCC(O)c1cc2c(Cl)cc(Cl)cc2c2cc(C(F)(F)F)ccc12 (centres undefined)	inactive	11.4 µM (active)		10.1 µM (active)				inactive	inactive	inactive	inactive	inactive	inactive	inactive		inactive	inactive	inactive	
CCC(=O)OCCc1ccccc1	inactive	18.5 µM (active)	23.3 µM (active)	41.4 µM (active)			inactive	inactive	inactive	inactive		inactive		inactive	inactive	inactive	inactive	inactive	
CC(C(O)c1ccccc1)N(C)CCOC(c1ccccc1)c1ccccc1 (centres undefined)	inactive	5.31 µM (active)	8.41 µM (active)	9.44 µM (active)			11.9 µM (active)	inactive	inactive	inactive	29.8 µM (active)			26.6 µM (active)					16.8 µM (active)
CCCCNc1c(C(=O)OCC)c(C)nc2c1cnn2CC	inactive	21.1 µM (active)	23.7 µM (active)	26.6 µM (active)				inactive	inactive	inactive	inactive	inactive	inactive	inactive	inactive	inactive	inactive	inactive	
CCCCCCC(C)OC(=O)COc1nc(F)c(Cl)c(N)c1Cl (centres undefined)	inactive	43.3 µM (active)	38.6 µM (active)	38.6 µM (active)									inactive		inactive	inactive		inactive	
Cc1nc(Nc2ncc(C(=O)Nc3c(C)cccc3Cl)s2)cc(N2CCN(CCO)CC2)n1	inactive	5.96 µM (active)	9.44 µM (active)	6.68 µM (active)			18.8 µM (active)		inactive		1.33 µM (active)	inactive	inactive			inactive			
Clc1ccccc1CN1CCc2sccc2C1	inactive	23.7 µM (active)	21.1 µM (active)	26.6 µM (active)							inactive	inactive	inactive	inactive	inactive	inactive		inactive	
Nc1ccc2cc3ccc(N)cc3nc2c1	19 µM (active)	2.66 µM (active) and 5.45 µM (active)	2.98 µM (active) and 2.73 µM (active)	1.33 µM (active) and 1.37 µM (active)	inactive						16.8 µM (active) and 6.11 µM (active)				inactive	inactive			5.31 µM (active) and 3.06 µM (active)
Cc1cccc(C)c1NC(=O)CN1CCN(CCCC(c2ccc(F)cc2)c2ccc(F)cc2)CC1	inactive	4.03 µM (active)	5.69 µM (active)	7.17 µM (active)							inactive	inactive	inactive	inactive		inactive		inactive	
SCCCCCCCCS	inactive	68.6 µM (active)		54.5 µM (active)			inactive				inactive	inactive	inactive	inactive	inactive	inactive		inactive	inactive
CCN(CC)CCNc1ccc(CO)c2sc3ccccc3c(=O)c12	inactive	0.841 µM (active)	0.298 µM (active)	0.237 µM (active)			4.73 µM (active)	30.1 µM [inconclusive] (active)	inactive		inactive	inactive		26.6 µM (active)		inactive		13.3 µM (active)	1.06 µM (active)
CCCCCCCC/C=C\CCCCCCCC(=O)OCCOC(=O)CCCCCCC/C=C\CCCCCCCC	inactive	inactive	inactive	inactive					inactive	inactive	inactive	inactive	inactive	inactive	inactive	inactive	71.2 µM (active)	inactive	
CCCCOc1ccc(C(=O)CCN2CCCCC2)cc1	inactive	0.717 µM (active)	1.27 µM (active)	1.01 µM (active)			5.07 µM (active)	inactive	inactive		inactive	inactive		10.6 µM (active)		inactive	4.52 µM (active)	inactive	3.59 µM (active)
